From PubChem BioAssay (NCATS)
Results filed as inconclusive are left out. The source made the active and inactive calls. Calls follow the shape of the dose curve; as a rule, active = well fitted inhibition curve with a large enough effect; inconclusive = small, poorly fitted or top-dose-only effect; inactive = flat fitted curve, though single readings scatter. Where a SMILES comes first, the peptide text is derived from it. [ ]: non-standard residue; d: D form. ξ: configuration not given here. ξPhe(βξ-Me) = CC(c1ccccc1)C(N)C(=O)O; GABA = NCCCC(=O)O

test system: HEK293; assay: Cytotoxic Profiling of Annotated Libraries Using Quantitative High-Throughput Screening (AID 1296008); settings: Five cell lines viability, CellTiter-Glo ATP luminescence, 48-72 h; max response: active compounds read low; also: nearly all actives have a fitted effect of over 60% in size
In short: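 Compounds were pin-transferred onto cells and incubated 48 or 72 hr at 37 degree Celsius, 95% humidity. CellTiter-Glo was added, plates sat 10 min at room temperature, then ATP-coupled luminescence was imaged as the viability read-out.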
% is scaled to controls: 0 for no effect and ±100 for the full control effect; potency is read from the fitted curve at half-maximal effect.

Compound | max response | Potency
C/C(=C\CCC1(C)C2CCC(C2)C1(C)O)C(=O)O (centres undefined) | -6.56% (inactive) | –
C[C@@H]1O[C@@H](O[C@H]2[C@H](O[C@H]3[C@H](O[C@H]4CC[C@@]5(C)C(CC[C@]6(C)C5CC=C5[C@@H]7CC(C)(C)CC[C@]7(C(=O)O[C@@H]7O[C@H](CO)[C@@H](O[C@@H]8O[C@@H](C)[C@H](O)[C@@H](O)[C@H]8O)[C@H](O)[C@H]7O)CC[C@]56C)C4(C)C)OC[C@H](O)[C@@H]3O)O[C@H](CO)[C@@H](O)[C@@H]2O)[C@H](O)[C@H](O)[C@H]1O (some centres undefined) | -93.1% (inactive) | –
CC(NC(=O)CCc1nc2ccccc2c(=O)[nH]1)c1ccccc1 (centres undefined) | -0.47% (inactive) | –
CC1(C)CCC2(C(=O)OC3OCC(O)C(O)C3O)CCC3(C)C(=CCC4C5(C)CC(O)C(OC6OC(COC7OCC(O)C(O)C7O)C(O)C(O)C6O)C(C)(C)C5CCC43C)C2C1 (centres undefined) | -7.77% (inactive) | –
CS(=O)(=O)NCC1CCC(Nc2nc3c(s2)CCSc2ccccc2-3)CC1 (centres undefined) | – | 14.6 µM (active)
O=C(/C=C/c1ccc(O)cc1)OC1[C@H](O)CC(O)(C(=O)O)C[C@H]1O (some centres undefined) | -1.83% (inactive) | –
C=CC(C)(O)C(O)CC1C(C)(O)C(O)C(O)C2C(C)(C)CCCC21C (centres undefined) | -10.3% (inactive) | –
CC[C@H]1OC(=O)[C@H](C)[C@@H](O[C@H]2C[C@@](C)(OC)[C@@H](O)[C@H](C)O2)[C@H](C)[C@@H](O[C@@H]2O[C@H](C)C[C@H](N(C)C)[C@H]2O)[C@](C)(O)C[C@@H](C)C(=O)[C@H](C)[C@H]2OC(=O)O[C@@]21C | -4.98% (inactive) | –
NC(=O)Nc1cc(-c2cccc(F)c2)sc1C(=O)NC1CCCNC1 (centres undefined) | -108% (inactive) | –
CCC(O)C(C)C1CCC(C(C)C(=O)O)O1 (centres undefined) | -7.28% (inactive) | –
O=C1C=CC2OC(c3ccccc3)C(O)C2O1 (centres undefined) | – | 23.1 µM (active)
CC(C)c1cc2c(c(O)c1O)[C@@]13CCCC(C)(C)[C@@H]1[C@H](OC3=O)C2=O | -6.57% (inactive) | –
[N-]=[N+]=N[C@]1(CO)O[C@@H](n2ccc(=O)[nH]c2=O)[C@@H](O)[C@@H]1O | -4.49% (inactive) | –
CN1C2CCC1CC(OC(=O)[C@H](CO)c1ccccc1)C2 (some centres undefined) | -10.6% (inactive) | –
O=C(O)C(O[C@@H]1O[C@H](CO[C@@H]2O[C@H](CO)[C@@H](O)[C@H](O)[C@H]2O)[C@@H](O)[C@H](O)[C@H]1O)c1ccccc1 (some centres undefined) | -7.94% (inactive) | –
OCC(CO[C@@H]1O[C@H](CO)[C@@H](O)[C@H](O)[C@H]1O)c1ccc2c(c1)OCO2 (some centres undefined) | -1.28% (inactive) | –
C=C1C[C@]23C[C@H]1[C@@H](O)C[C@H]2[C@@]12C=C[C@H](O)[C@@](C)(C(=O)O1)[C@H]2[C@@H]3C(=O)O | -1.36% (inactive) | –
O=C(O)c1ccc(OC2OC(CO)C(O)C(O)C2O)cc1 (centres undefined) | -2.82% (inactive) | –
OC[C@H]1O[C@@H](Oc2ccccc2)[C@H](O)[C@@H](O)[C@@H]1O | 0.0932% (inactive) | –
C[C@]1(CO)CCC[C@]2(C)C3=C(CCC12)COC3 (some centres undefined) | -9.57% (inactive) | –

Compound | max response | Potency
CCOC(=O)C(CCc1ccccc1)NC(C)C(=O)N1C(=O)N(C)CC1C(=O)O (centres undefined) | -4.81% (inactive) | –
C[C@@H]1O[C@@H](O[C@H]2[C@H](OC(=O)[C@]34CCC(C)(C)C[C@H]3C3=CCC5[C@@]6(C)CC[C@H](O[C@@H]7O[C@H](C(=O)O)[C@@H](O)[C@H](O)[C@H]7O[C@@H]7O[C@H](CO)[C@H](O)[C@H](O)[C@H]7O)[C@@](C)(C=O)C6CC[C@@]5(C)[C@]3(C)C[C@H]4O)O[C@H](C)[C@H](O[C@@H]3O[C@H](C)[C@H](O)[C@H](O)[C@H]3O)[C@@H]2O)[C@H](O)[C@H](O)[C@H]1O[C@@H]1OC[C@@H](O)[C@H](O[C@@H]2O[C@H](CO)[C@@H](O)[C@H](O)[C@H]2O)[C@H]1O (some centres undefined) | -75.9% (inactive) | –
N#Cc1ccc(C(=O)N2CCC3(CC2)N=C(N)c2c(F)ccc(F)c2N3)cn1 | -18.7% (inactive) | –
COC(=O)C1=CO[C@@H](O)C2C(CO)=CCC12 (some centres undefined) | 4.75% (inactive) | –
CN(CCc1ccc(Nc2ncc(-c3cccnc3)s2)cc1)Cc1ccccc1 | – | 7.31 µM (active)
C/C=C1\[C@H](O[C@@H]2O[C@H](CO)[C@@H](O)[C@H](O)[C@H]2O)OC=C(C(=O)OC)[C@H]1CC(=O)OC[C@H]1O[C@@H](OCCc2ccc(O)cc2)[C@H](O)[C@@H](O)[C@@H]1O | 0.429% (inactive) | –
CN1CCN(Cc2ccc(-c3cnc4[nH]cc(-c5ccc6[nH]ccc6c5)c4c3)cc2)CC1 | – | 6.51 µM (active)
CC(=O)NCC(=O)N1C2CCC1c1cc(Nc3ncc(C(F)(F)F)c(NC4CCC4)n3)ccc12 (centres undefined) | – | 2.59 µM (active)
COc1cc2ncnc(Nc3ccc(O)cc3)c2cc1OC | -8.09% (inactive) | –
CC(=O)NC1=NN(C(C)=O)C(C)(c2ccccc2)S1 (centres undefined) | – | 4.11 µM (active)
COc1ccc(Oc2cc(C)c(-c3csc(NC(=O)c4ccncc4)n3)c(C)c2)cc1 | – | 0.326 µM (active)
CC1=CC(=O)C2(OC3OC(C)C(O)C(OC(=O)/C=C/c4ccccc4)C3O)C=COC(OC3OC(CO)C(O)C(O)C3O)C12 (centres undefined) | -0.0394% (inactive) | –
C=C(C)C1CCC2(C(=O)O)CCC3(C(=O)O)C(CCC4C5(C)CCC(O)C(C)(C(=O)O)C5CCC43C)C12 (centres undefined) | 3.45% (inactive) | –
COc1cc(OC)c(/C=C/S(=O)(=O)Cc2ccc(OC)c(NCC(=O)O)c2)c(OC)c1 | – | 0.058 µM (active)
CC1COC2(OC3CC4C5CC(O[C@@H]6O[C@H](C)[C@@H](O[C@@H]7O[C@@H](C)[C@H](O)[C@@H](O)[C@H]7O)[C@H](O)[C@H]6O)C6CC(O)CCC6(C)C5CCC4(C)C3C2C)C(O)C1 (some centres undefined) | 3.68% (inactive) | –
CC1NC(=O)CCCNC(=O)C(Cc2c[nH]c3ccccc23)NC(=O)C(C)NC(=O)C(C(C)C)NC(=O)C(C(C)c2ccccc2)NC(=O)C(C(C)C)NC1=O (stereo not drawn) (cyclo([GABA]AV[ξPhe(βξ-Me)]VAW); configuration not given here) | -4.9% (inactive) | –
CC12CCC(=O)C=C1C(O)CC1C2C(O)CC2(C)C1CC[C@]2(O)C(=O)CO (some centres undefined) | -5.89% (inactive) | –
CC(C(O)/C=C/C(C)(C)O)C1CCC2(C)C3C(=O)C=C4C(CCC(O)C4(C)C)C3(C)CCC12C (centres undefined) | -3.03% (inactive) | –
FC(F)(F)c1cc(-c2ncn(/C=C\c3nnco3)n2)cc(C(F)(F)F)c1 | – | 3.26 µM (active)
